Values joined by “and” are separate entries in the source; they are usually repeats but may differ in a detail not shown here. Equal entries are not always repeated. Out of some 5,500 compounds screened, about 2,000 (36%) were called active. Inconclusive results (about 18%) are left out. No stated cut-off is given here; in the data, active means normalized growth mostly below about 0.91 (no sharp cut-off); inconclusive means no clear call, values can overlap the other calls; inactive means mostly above about 0.92. Some of the results follow.
Test: chemical genetic growth profiling, strain panel (AID 1159580);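 further: tested at 20 µM; growth read once vehicle control cultures reached saturation at 30 °C; 1 = growth at the plate median or of vehicle wells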
Conditions: S. cerevisiae deletion strains, growth OD

Measured: normalized growth

CCN(CC)C(=O)N1CCN(C)CC1
inactive: locus YAL021C, strain ccr4, stronger effect = lower value 0.984 | locus YAL026C, strain drs2, stronger effect = lower value 0.967 | locus YAL030W, strain snc1, stronger effect = lower value 0.967 | locus YBL061C, strain skt5, stronger effect = lower value 0.976 | locus YBR009C, strain hhf1, stronger effect = lower value 0.957 | locus YBR021W, strain FUR4, stronger effect = lower value 0.974 | locus YBR023C, strain chs3, stronger effect = lower value 0.981 | locus YBR171W, strain sec66, stronger effect = lower value 0.99 | locus YBR229C, strain ROT2, stronger effect = lower value 1.01 | locus YBR231C, strain swc5, stronger effect = lower value 0.97 | locus YBR279W, strain paf1, stronger effect = lower value 0.981 | locus YCL011C, strain gbp2, stronger effect = lower value 0.971 | locus YCL016C, strain dcc1, stronger effect = lower value 0.973 | locus YCL029C, strain bik1, stronger effect = lower value 0.999 | locus YCL069W, strain vba3, stronger effect = lower value 0.984 | locus YCR088W, strain abp1, stronger effect = lower value 0.994 | locus YDL005C, strain med2, stronger effect = lower value 0.963 | locus YDL035C, strain GPR1, stronger effect = lower value 1.04 | locus YDL040C, strain nat1, stronger effect = lower value 0.973 | locus YDL074C, strain BRE1, stronger effect = lower value 1.03 | locus YDL101C, strain DUN1, stronger effect = lower value 1.01 | locus YDL134C, strain PPH21, stronger effect = lower value 1.04 | locus YDL185W, strain tfp1, stronger effect = lower value 0.994 | locus YDL192W, strain arf1, stronger effect = lower value 1 | locus YDR001C, strain nth1, stronger effect = lower value 0.958 | locus YDR069C, strain doa4, stronger effect = lower value 0.976 | locus YDR101C, strain arx1, stronger effect = lower value 1 | locus YDR137W, strain rgp1, stronger effect = lower value 0.917 | locus YDR150W, strain NUM1, stronger effect = lower value 1.02 | locus YDR159W, strain sac3, stronger effect = lower value 0.964 | locus YDR162C, strain NBP2, stronger effect = lower value 1.02 | locus YDR195W, strain ref2 0.943 | locus YDR297W, strain sur2, stronger effect = lower value 0.979 | locus YDR318W, strain mcm21, stronger effect = lower value 1.01 | locus YDR334W, strain swr1, stronger effect = lower value 0.982 | locus YDR335W, strain msn5, stronger effect = lower value 0.95 | locus YDR388W, stronger effect = lower value 1 | locus YDR392W, strain spt3, stronger effect = lower value 0.956 | locus YDR502C, strain sam2, stronger effect = lower value 1 | locus YEL003W, strain gim4, stronger effect = lower value 0.965 | locus YEL037C, strain rad23, stronger effect = lower value 0.978 | locus YEL061C, strain CIN8 (second series), stronger effect = lower value 0.973 | locus YEL061C, strain CIN8, stronger effect = lower value 1.01 | locus YER015W, strain faa2, stronger effect = lower value 0.979 | locus YER016W, strain bim1, stronger effect = lower value 0.94 | locus YER110C, stronger effect = lower value 0.991 | locus YER111C, strain swi4, stronger effect = lower value 0.969 | locus YER155C, strain BEM2 (second series), stronger effect = lower value 0.984 | locus YER155C, strain BEM2, stronger effect = lower value 1.01 | locus YER167W, strain BCK2, stronger effect = lower value 1.01 | locus YFR010W, strain ubp6, stronger effect = lower value 0.959 | locus YGL078C, strain dbp3, stronger effect = lower value 0.997 | locus YGL086W, strain mad1, stronger effect = lower value 1.02 | locus YGL167C, strain pmr1, stronger effect = lower value 0.983 | locus YGL173C, strain kem1, stronger effect = lower value 0.986 | locus YGL227W, strain vid30, stronger effect = lower value 0.982 | locus YGL240W, strain doc1, stronger effect = lower value 0.956 | locus YGL248W, strain PDE1, stronger effect = lower value 1.01 | locus YGL253W, strain hxk2, stronger effect = lower value 0.948 | locus YGR078C, strain PAC10, stronger effect = lower value 1.02 | locus YGR135W, strain pre9, stronger effect = lower value 0.996 | locus YGR252W, strain gcn5, stronger effect = lower value 0.912 | locus YHR013C, strain ard1, stronger effect = lower value 0.942 | locus YHR027C, strain rpn1, stronger effect = lower value 0.971 | locus YHR030C, strain SLT2, stronger effect = lower value 1.02 | locus YHR079C, strain IRE1 (second series), stronger effect = lower value 0.993 | locus YHR079C, strain IRE1, stronger effect = lower value 1.02 | locus YHR094C, strain hxt1, stronger effect = lower value 1 | locus YHR129C, strain ARP1, stronger effect = lower value 1.01 | locus YHR142W, strain chs7, stronger effect = lower value 0.954 | locus YHR200W, strain rpn10, stronger effect = lower value 1 | locus YIL066C, strain RNR3, stronger effect = lower value 1.04 | locus YIL073C, strain SPO22, stronger effect = lower value 1.02 | locus YIL125W, strain kgd1, stronger effect = lower value 1 | locus YIR030C, strain dcg1, stronger effect = lower value 1.01 | locus YJL092W, strain hpr5, stronger effect = lower value 0.985 | locus YJL095W, strain BCK1 (second series), stronger effect = lower value 0.965 | locus YJL095W, strain BCK1, stronger effect = lower value 1 and 1.04 | locus YJL115W, strain asf1, stronger effect = lower value 0.946 | locus YJL129C, strain trk1, stronger effect = lower value 0.951 | locus YJL134W, strain LCB3, stronger effect = lower value 1.01 | locus YJL154C, strain vps35, stronger effect = lower value 0.983 | locus YJL164C, strain tpk1, stronger effect = lower value 0.959 | locus YJL166W, strain qcr8, stronger effect = lower value 0.999 | locus YJL168C, strain set2, stronger effect = lower value 0.992 | locus YJL187C, strain SWE1 (second series), stronger effect = lower value 1.01 | locus YJL187C, strain SWE1, stronger effect = lower value 0.973 | locus YJR043C, strain POL32, stronger effect = lower value 1.04 | locus YJR066W, strain TOR1, stronger effect = lower value 0.965
